{
  "source": "PubChem BioAssay (NCI)",
  "note": "About 83,000 compounds went through this panel and 20% of them were active in at least one assay; those are over-represented in the sample as a whole.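 96-well plates, one dose, 48 hours. Percent growth reported; active if below 10.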 A number with no mark means an inactive call. Activity calls are given as the source filed them.",
  "data": [
    {"tested_on": "HL-60(TB) leukemia", "assay": "NCI-60 one-dose screen, 48 h (100 = growth as untreated, 0 = no growth, -100 = all killed)", "details": "10 µM unless noted", "values": [
      {"smiles": "COc1ccc(C2C(C#N)=C(/N=C/c3ccc(Cl)cc3)Oc3c2sc2c(C)cccc32)cc1", "note": "(configuration not stated)", "growth": "4.04% (active)"},
      {"smiles": "CSc1ccc2c(c1)N(C(=O)/C(C#N)=C/c1c[nH]c3ccccc13)c1ccccc1S2", "growth": "12.8%"},
      {"smiles": "Clc1cccc(/C=N/Nc2nc(N/N=C/c3cccc(Cl)c3)nc(N3CCOCC3)n2)c1", "growth": "-9.74% (active)"},
      {"smiles": "COc1ccc(Cc2nn(CC(=O)N/N=C/c3ccc(Cl)cc3)c(=O)c3c(C)noc23)cc1", "growth": "101%"},
      {"smiles": "COC(=O)CNC(=O)c1cccc(-c2cc(=O)c3c(OC)c(OC)c(OC)cc3o2)c1", "growth": "109%"},
      {"smiles": "O=C(N/N=C\\c1ccc(Cl)cc1)c1ccc2nc(-c3ccc(Br)cc3)[nH]c2c1", "growth": "41.5%"},
      {"smiles": "CCCCCc1ccc(S(=O)(=O)Nc2cc(-c3csc(NC(=O)CN4CCN(C)CC4)n3)ccc2N2CCN(C)CC2)cc1", "growth": "-48.8% (active)"},
      {"smiles": "CC1(C)CC[C@]23CC[C@]4(C)[C@H](CC[C@@H]5[C@@]6(C)CC[C@H](N)C(C)(C)[C@@H]6CC[C@]54C)[C@H]2[C@H]1OC3", "growth": "-38.4% (active)"},
      {"smiles": "C/C(=C(/C)C1CC1CCN(C(=O)c1ccc([N+](=O)[O-])cc1)S(=O)(=O)c1ccc(C)cc1)C1CCCCC1", "note": "(configuration not stated)", "growth": "96.5%"},
      {"smiles": "O=C(NCCCNc1cc(-c2cn(-c3ccccc3)nc2-c2cccc(O)c2)ccn1)Nc1ccc(F)cc1", "growth": "1.09% (active)"},
      {"smiles": "COc1ccc(/C(=N\\NC(N)=S)c2ccc(Cl)cc2)cc1OC", "growth": "13.2%"},
      {"smiles": "NS(=O)(=O)c1ccc(Nc2nc(N/N=C/c3ccc4c(c3)OCO4)nc(Nc3ccccc3)n2)cc1", "growth": "31.1%"},
      {"smiles": "O=C(CSc1nnc(-c2ccc(Cl)cc2)n1-c1ccccc1)Nc1cccc(F)c1", "growth": "71.7%"},
      {"smiles": "C/C=C/[C@@H]1C=C[C@@H]2C[C@H](C)CC[C@H]2[C@]1(C)/C(O)=C1/C(=O)[C@H](CO)N(C)C1=O", "growth": "62.7%"},
      {"smiles": "NS(=O)(=O)c1ccc(Nc2nc(Nc3ccccc3)nc3nnc(SCC(=O)NC4CCCCC4)n23)cc1", "growth": "106%"},
      {"smiles": "CCCC(=O)NC(c1cccnc1)c1cc(C(C)(C)C)c2cccnc2c1O", "note": "(configuration not stated)", "growth": "-13.7% (active)"},
      {"smiles": "O=C1[C@H]2Cc3c([nH]c4ccccc34)[C@@H](c3c(Cl)cccc3Cl)N2C(=O)CN1C1CCN(CC2CCCCC2)CC1", "growth": "35.4%"},
      {"smiles": "O=C1[C@@H]2Cc3c([nH]c4ccccc34)[C@H](c3ccc(Br)cc3)N2C(=O)CN1C1CCN(Cc2c(Cl)cccc2Cl)CC1", "growth": "-79% (active)"},
      {"smiles": "O=C(NNc1nc2cc(F)cc(F)c2n2cccc12)c1cnccn1", "growth": "-25% (active)"},
      {"smiles": "CCOC(=O)C1=C(C)N=C2Sc3ccccc3N2C1c1ccccc1", "note": "(configuration not stated)", "growth": "61.9%"},
      {"smiles": "CNC(=O)c1c(NC(=O)c2ccccc2C(F)(F)F)sc2c1CCC(=O)C2", "growth": "-10.5% (active)"},
      {"smiles": "Cn1cc(-c2cc3ncnc(Nc4ccc(NC(=O)Nc5cc(C(C)(C)C)on5)cc4)c3s2)cn1", "growth": "13.6%"},
      {"smiles": "CC(=O)Nc1cc(F)cc(-c2ccc3[nH]cc(-c4ccccc4)c3n2)c1", "growth": "7.81% (active)"},
      {"smiles": "O=S(=O)(Oc1ccc(-c2cn3ccoc3n2)cc1)C1CCCCC1", "growth": "90.2%"},
      {"smiles": "COc1cccc(-c2nn(-c3ccccc3)cc2-c2ccnc(N3CCN(C(=O)Nc4ccc(F)cc4)CC3)c2)c1", "growth": "11.2%"},
      {"smiles": "Cc1[nH]c(C(=O)Nc2ccccc2OCc2cccc(C(=O)NC3CCNC3)c2)c(Cl)c1Cl", "note": "(configuration not stated)", "growth": "71.4%"},
      {"smiles": "COc1cc(/C=C2\\C(=O)Nc3cc(Cl)ccc32)ccc1OCc1ccc(F)cc1", "growth": "120%"}
    ]}
  ]
}
